Where “and” joins values, the source holds several entries; their conditions need not be identical. Identical values can stand only once. The whole screen tested about 5,500 compounds, of which about 2,000 (36%) were called active. Another 18% or so got no clear call; they are omitted. No stated cut-off is given here; in the data, active means normalized growth mostly below about 0.91 (no sharp cut-off); inconclusive means no clear call, values can overlap the other calls; inactive means mostly above about 0.92. The list shows a part of the results.
Assay: chemical genetic growth profiling, strain panel (AID 1159580);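 further: tested at 20 µM; growth read once vehicle control cultures reached saturation at 30 °C; 1 = growth at the plate median or of vehicle wells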
Settings: S. cerevisiae deletion strains, growth OD

Measured: normalized growth

COc1ccc(C[C@H]2NC[C@H](O)[C@H]2OC(C)=O)cc1
0.596 (active) and 0.961 (inactive): locus YJL095W, strain BCK1, stronger effect = lower value
active: locus YAL013W, strain DEP1, stronger effect = lower value 0.0582 | locus YAL021C, strain ccr4, stronger effect = lower value 0.397 | locus YAL026C, strain drs2, stronger effect = lower value 0.762 | locus YAL030W, strain snc1, stronger effect = lower value 0.713 | locus YBL061C, strain skt5, stronger effect = lower value 0.803 | locus YBR009C, strain hhf1, stronger effect = lower value 0.516 | locus YBR023C, strain chs3, stronger effect = lower value 0.823 | locus YBR231C, strain swc5, stronger effect = lower value 0.648 | locus YBR279W, strain paf1, stronger effect = lower value 0.869 | locus YCL011C, strain gbp2, stronger effect = lower value 0.659 | locus YCL016C, strain dcc1, stronger effect = lower value 0.791 | locus YCL069W, strain vba3, stronger effect = lower value 0.904 | locus YCR088W, strain abp1, stronger effect = lower value 0.835 | locus YDL005C, strain med2, stronger effect = lower value 0.122 | locus YDL035C, strain GPR1, stronger effect = lower value 0.222 | locus YDL074C, strain BRE1, stronger effect = lower value 0.242 | locus YDL101C, strain DUN1, stronger effect = lower value 0.306 | locus YDL134C, strain PPH21, stronger effect = lower value 0.533 | locus YDL192W, strain arf1, stronger effect = lower value 0.447 | locus YDR069C, strain doa4, stronger effect = lower value 0.117 | locus YDR101C, strain arx1, stronger effect = lower value 0.874 | locus YDR150W, strain NUM1, stronger effect = lower value 0.656 | locus YDR162C, strain NBP2, stronger effect = lower value 0.0621 | locus YDR195W, strain ref2 0.698 | locus YDR297W, strain sur2, stronger effect = lower value 0.838 | locus YDR318W, strain mcm21, stronger effect = lower value 0.7 | locus YDR334W, strain swr1, stronger effect = lower value 0.901 | locus YDR388W, stronger effect = lower value 0.161 | locus YDR392W, strain spt3, stronger effect = lower value 0.622 | locus YDR502C, strain sam2, stronger effect = lower value 0.734 | locus YEL037C, strain rad23, stronger effect = lower value 0.895 | locus YEL061C, strain CIN8, stronger effect = lower value 0.598 | locus YER015W, strain faa2, stronger effect = lower value 0.81 | locus YER016W, strain bim1, stronger effect = lower value 0.9 | locus YER167W, strain BCK2, stronger effect = lower value 0.704 | locus YFR010W, strain ubp6, stronger effect = lower value 0.104 | locus YGL086W, strain mad1, stronger effect = lower value 0.501 | locus YGL173C, strain kem1, stronger effect = lower value 0.885 | locus YGL248W, strain PDE1, stronger effect = lower value 0.298 | locus YGL253W, strain hxk2, stronger effect = lower value 0.575 | locus YGR078C, strain PAC10, stronger effect = lower value 0.523 | locus YGR135W, strain pre9, stronger effect = lower value 0.272 | locus YGR229C, strain SMI1, stronger effect = lower value 0.0868 | locus YGR252W, strain gcn5, stronger effect = lower value 0.68 | locus YHR013C, strain ard1, stronger effect = lower value 0.336 | locus YHR027C, strain rpn1, stronger effect = lower value 0.717 | locus YHR079C, strain IRE1 (second series), stronger effect = lower value 0.916 | locus YHR129C, strain ARP1, stronger effect = lower value 0.831 | locus YHR200W, strain rpn10, stronger effect = lower value 0.494 | locus YIL066C, strain RNR3, stronger effect = lower value 0.258 | locus YIL073C, strain SPO22, stronger effect = lower value 0.119 | locus YIR030C, strain dcg1, stronger effect = lower value 0.919 | locus YJL092W, strain hpr5, stronger effect = lower value 0.89 | locus YJL095W, strain BCK1 (second series), stronger effect = lower value 0.84 | locus YJL129C, strain trk1, stronger effect = lower value 0.479 | locus YJL164C, strain tpk1, stronger effect = lower value 0.622 | locus YJL166W, strain qcr8, stronger effect = lower value 0.622 | locus YJL187C, strain SWE1 (second series), stronger effect = lower value 0.32 | locus YJR043C, strain POL32, stronger effect = lower value 0.524 | locus YJR075W, strain HOC1, stronger effect = lower value 0.174
0.133 (active) and 0.945 (inactive): locus YHR030C, strain SLT2, stronger effect = lower value
inactive: locus YBR021W, strain FUR4, stronger effect = lower value 1.05 | locus YBR171W, strain sec66, stronger effect = lower value 1 | locus YBR229C, strain ROT2, stronger effect = lower value 1.01 | locus YCL029C, strain bik1, stronger effect = lower value 0.961 | locus YDL040C, strain nat1, stronger effect = lower value 1 | locus YDL185W, strain tfp1, stronger effect = lower value 0.993 | locus YDR001C, strain nth1, stronger effect = lower value 0.964 | locus YDR137W, strain rgp1, stronger effect = lower value 0.942 | locus YDR159W, strain sac3, stronger effect = lower value 1.09 | locus YDR335W, strain msn5, stronger effect = lower value 0.927 | locus YEL003W, strain gim4, stronger effect = lower value 0.984 | locus YEL061C, strain CIN8 (second series), stronger effect = lower value 0.937 | locus YER110C, stronger effect = lower value 1 | locus YER111C, strain swi4, stronger effect = lower value 0.981 | locus YER155C, strain BEM2 (second series), stronger effect = lower value 0.938 | locus YER155C, strain BEM2, stronger effect = lower value 1.01 | locus YGL078C, strain dbp3, stronger effect = lower value 0.981 | locus YGL167C, strain pmr1, stronger effect = lower value 1.02 | locus YGL227W, strain vid30, stronger effect = lower value 0.989 | locus YGL240W, strain doc1, stronger effect = lower value 0.994 | locus YHR079C, strain IRE1, stronger effect = lower value 0.921 | locus YHR094C, strain hxt1, stronger effect = lower value 1 | locus YHR142W, strain chs7, stronger effect = lower value 0.92 | locus YIL125W, strain kgd1, stronger effect = lower value 1.01 | locus YJL115W, strain asf1, stronger effect = lower value 1.02 | locus YJL134W, strain LCB3, stronger effect = lower value 1.02 | locus YJL154C, strain vps35, stronger effect = lower value 1.01 | locus YJL168C, strain set2, stronger effect = lower value 1.01 | locus YJR066W, strain TOR1, stronger effect = lower value 0.911

— PubChem BioAssay AID1159580 (chemical genetic matrix, 2015)
